The source of these data is PubChem BioAssay AID777 (Sanford-Burnham Center for Chemical Genomics, 2007).

Screen size: about 96,000 compounds; about 19,000 (20%) were called active.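 How the source made its calls: active means blocking of liver enzyme CYP2C9 beyond about 50% at 5 µM (limit read from the data); inactive means the rest.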 These entries were drawn from the full list.

For this assay, the target named is Cytochrome P450 2C9 (Homo sapiens) (UniProt P11712). Description: blockers of cytochrome P450 2C9 activity – biochemical, luminescence, ADME assay, primary screen (AID 777). To be noted: CYP2C9 Supersomes, luciferin-H conversion, at 5 µM, hits give high values.
Cytochrome P450 2C9 (Homo sapiens), sequence (P11712 whole entry, looked up): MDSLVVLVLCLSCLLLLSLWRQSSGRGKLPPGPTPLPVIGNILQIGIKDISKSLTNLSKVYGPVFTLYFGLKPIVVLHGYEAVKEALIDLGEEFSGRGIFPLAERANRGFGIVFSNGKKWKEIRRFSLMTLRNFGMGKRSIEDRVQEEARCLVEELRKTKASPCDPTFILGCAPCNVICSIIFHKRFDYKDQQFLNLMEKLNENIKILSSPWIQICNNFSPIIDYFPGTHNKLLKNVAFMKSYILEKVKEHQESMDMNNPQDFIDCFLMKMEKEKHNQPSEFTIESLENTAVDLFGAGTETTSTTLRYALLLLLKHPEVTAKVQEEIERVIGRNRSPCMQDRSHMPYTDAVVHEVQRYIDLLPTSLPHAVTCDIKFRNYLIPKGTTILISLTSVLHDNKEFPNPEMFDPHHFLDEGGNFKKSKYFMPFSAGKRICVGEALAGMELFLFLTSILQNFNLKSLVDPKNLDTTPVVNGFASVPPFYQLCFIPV
Turning to `CCN(CC)C(=O)CC1(c2ccccc2OC)CCOC(C(C)C)C1` (configuration not stated), the inhibition is 17% (inactive).

For `Cn1cccc1Cc1nnc(SCC(=O)NCc2ccc3c(c2)OCO3)n1CCc1ccccc1`, the inhibition is 55% (active).

Take `Cc1cc(C)c(C#N)c(SCc2ccc3c(c2)OCO3)n1`: the inhibition was 90.5% (active).

As for `O=C(Nc1ccon1)c1sc2ccccc2c1Cl`, the inhibition is -23.1% (inactive).

On to `CC1CCN(c2nc3c(c(=O)[nH]c(=O)n3C)n2CCCc2ccccc2)CC1`, for which the inhibition was 40.9% (inactive).

With `O=C(Cc1nn[nH]n1)NCCC1=CCCCC1`, the inhibition is -1.8% (inactive).

`O=S(=O)(Nc1ccccc1N1CCOCC1)c1ccc(Cl)s1`: the inhibition is 10.6% (inactive).

Consider `O=C(Cn1nnc(-c2ccccc2)n1)NCc1ccc2c(c1)OCO2`, for which the inhibition is 50.4% (active).

For the molecule `COC(=O)C(C(=O)Nc1cccc(C)n1)C1CCCCCC1` (configuration not stated), the inhibition was 33.3% (inactive).

In the case of `Cc1nc2cc(-c3ccc(F)cc3)nn2c(N2CCOCC2)c1C`, the inhibition is 8.9% (inactive).

Turning to `Cc1cc(=O)oc2cc(OCC3CC(c4ccccc4Cl)=NO3)ccc12` (configuration not stated), the inhibition was 65.7% (active).

Turning to `O=S1(=O)CCN(Cc2ccccc2Cl)CC1`, the inhibition was 13.3% (inactive).

As to `COc1cc(OC)c(C(=O)Nc2ccc(N(C)C)cc2)cc1OC`, the inhibition is 33.3% (inactive).

Consider `CCN(c1ccccc1)S(=O)(=O)c1ccc(NC(=O)C(C)(C)C)cc1`, for which the inhibition is 31.5% (inactive).

With `CC(C)OC(=O)c1sc2nc3c(cc2c1N)C(=O)CCC3`, the inhibition is 19.5% (inactive).

On to `Cc1nonc1NC(=O)c1ccccc1Br`, for which the inhibition is -27.2% (inactive).

Turning to `CC(C)(C)NC(=O)C(c1ccco1)N(Cc1ccc2c(c1)OCO2)C(=O)Cn1nnc2ccccc21` (configuration not stated), the inhibition was 16.8% (inactive).

With `CN(C)c1ccnc2sc3c(=O)n(Cc4ccccc4)cnc3c12`, the inhibition is 49.6% (inactive).

With `O=[N+]([O-])c1ccc(Oc2ccc(F)cc2Br)c2ccncc12`, the inhibition is 6.1% (inactive).

For the molecule `COc1ccc(C(C#N)N2N=C(C)CC2(C)C)cc1` (configuration not stated), the inhibition is -2.1% (inactive).

Regarding `Cc1cccc(CCNS(=O)(=O)c2ccc(S(=O)(=O)NC3CCCC3)cc2)c1`, the inhibition was 65.4% (active).

For `Cc1ccc(O)c(NC(=O)COc2cc(C)ccc2C)c1`, the inhibition was -59.4% (inactive).

On to `Cc1c(Nc2nc3ccccc3nc2NS(=O)(=O)c2cccs2)c(=O)n(-c2ccccc2)n1C`, for which the inhibition is 47.6% (inactive).

In the case of `O=C(NCc1ccco1)c1sc2cccc(F)c2c1Cl`, the inhibition is -26.6% (inactive).

On to `CS(=O)(=O)c1ccc2nc(NC(=O)CN3CCCCCC3)sc2c1`, for which the inhibition is 25.1% (inactive).

Turning to `CCCCCC(=O)Nc1ccc2oc(-c3ccncc3)nc2c1`, the inhibition was 75.3% (active).

`Cc1nc(NCc2ccccc2)c(C(N)=O)c2c1COC(C)(C)C2`: the inhibition is 2.7% (inactive).

As for `Cn1c(SCC(=O)NC2CCCCC2)nnc1-c1cc2ccccc2o1`, the inhibition was 9.1% (inactive).

For the molecule `CC1(C)Cc2c(C#N)c(SCc3nc4ccccc4[nH]3)nc(N3CCOCC3)c2CO1`, the inhibition is 96.2% (active).

Consider `Cc1nc(C)c2c(c1C(F)(F)F)-c1ccccc1C2(F)F`, for which the inhibition is -9.6% (inactive).

As to `Cc1ccc(SCC(=O)NC(=O)NCc2ccco2)c(C)c1`, the inhibition was 30% (inactive).

For `CC1=NC2(CCCc3c2no[n+]3[O-])N(O)C1(C)C` (configuration not stated), the inhibition is 11.5% (inactive).

As to `N#Cc1nc(N)nc(N(c2ccccc2)c2ccccc2)n1`, the inhibition was 19.9% (inactive).

Regarding `COc1ccc(CC(=O)n2nc(-c3cccnc3)nc2N)cc1`, the inhibition is 9% (inactive).

For `COc1ccc(C2C=C(c3ccc(Br)cc3)Nc3nc(NS(C)(=O)=O)nn32)cc1` (configuration not stated), the inhibition was -11.7% (inactive).

Regarding `CC(C)(C)n1nnnc1C(c1cccs1)N(Cc1cccnc1)CC1CCCO1` (configuration not stated), the inhibition is 19.7% (inactive).

`FC(F)(F)c1cc(-c2ccco2)nc(N2CCOCC2)n1`: the inhibition is -16.1% (inactive).

As for `Cc1cccc(NC(=O)CSc2nnc(NC(=O)CN3CCOCC3)s2)c1`, the inhibition was 10.9% (inactive).

In the case of `COC(=O)c1cn(CC(=O)NCc2cccs2)c2ccccc12`, the inhibition was 23.2% (inactive).

Regarding `COc1ccc(OCc2ccc(-c3nc4ccccc4c(=O)n3N)o2)cc1`, the inhibition is 45.5% (inactive).

In the case of `O=C(Nc1ccc(-n2ccnc2P(=O)(O)c2ccccc2)cc1)c1ccccc1Br`, the inhibition is 95.5% (active).

On to `CCOc1ccccc1C1CC(c2ccccc2)Nc2nc(N)nn21` (configuration not stated), for which the inhibition was 12.8% (inactive).

Turning to `CN(C)/C(CN1CCCCC1)=C1\N=C(c2ccccc2)OC1=O`, the inhibition is 20.2% (inactive).

On to `O=C(CS(=O)(=O)c1cn(Cc2ccc(Cl)cc2)c2ccccc12)N1CCOCC1`, for which the inhibition was 41% (inactive).

For `CCCc1cc(-c2n[nH]c(=S)n2Cc2ccccc2)cs1`, the inhibition was 38.6% (inactive).

For the molecule `CN(C)/C=C1/C(=O)Nc2ccccc21`, the inhibition was -12.8% (inactive).

Take `CCC(C)Sc1nnc(-c2c[nH]c3ccccc23)n1CCOC` (configuration not stated): the inhibition was -4.5% (inactive).

With `CCCCn1c(=S)[nH]c2cc(S(=O)(=O)N3CCCCC3)ccc21`, the inhibition is 64.3% (active).

As to `COc1cc(OC)cc(C(=O)Nc2ccc(-c3nc4ccccc4o3)c(O)c2)c1`, the inhibition was -18.6% (inactive).

As for `CCOc1ccccc1Nc1nnc(SCc2ccc(C(=O)OC)o2)s1`, the inhibition was -73.5% (inactive).

With `COc1ccc(-c2nc(CCNC(=O)c3ccc(Br)o3)cs2)cc1`, the inhibition was 62.2% (active).

Take `CCN1C(=O)/C(=C\N2CCOCC2)SC1=S`: the inhibition is 8.1% (inactive).

As to `Cc1ccc(NC(=O)C2CCCN(S(=O)(=O)c3c(C)noc3C)C2)c(C)c1` (configuration not stated), the inhibition was 8.4% (inactive).

For `C=CCSc1nc2c(c(=O)[nH]1)C(C(C)C)C(C#N)=C(N)O2` (configuration not stated), the inhibition was 17.7% (inactive).

For `O=C(CSCc1ccc(Br)cc1)Nc1ccc(S(=O)(=O)N2CCCCCC2)cc1`, the inhibition was 56.5% (active).

For the molecule `CCSc1ncnc2c(C#N)c3n(c12)CCCCC3`, the inhibition was 17.9% (inactive).

With `O=S(=O)(NC1CCCCC1)c1ccc(F)c2ccccc12`, the inhibition is 53.4% (active).

As for `COc1cc(/C=N/Nc2nn3cnnc3c3ccccc23)cc(OC)c1OC`, the inhibition is 25.9% (inactive).

As to `S=c1[nH]nc2c3c4c(sc3ncn12)CCCC4`, the inhibition was 20.5% (inactive).

For the molecule `CCOC(=O)c1cc2c(n(-c3ccc(C)cc3)c1=O)CCCC2=O`, the inhibition is 12% (inactive).

In the case of `CCCCOC(=O)Nc1sc2nc(C)cc(C)c2c1-n1cccc1`, the inhibition was 37.4% (inactive).

Consider `C1=C(N2CCOCC2)/C(=C/c2nc3ccccc3[nH]2)CC1`, for which the inhibition is 11.9% (inactive).
